Results on nine molecules are retold here after PMC12864922, “TDP-43 directly inhibits mRNA accumulation in neurites through modulation of mRNA stability”.

B1: ENSMUSG00000061578.835|Ksr2|29:33;71:75;146:150 (ssRNA)
RNA: GGGAGUUCUACAGUCCGACGAUCGCUUCGAUAUCCGCAUGCUAAAGGGCUCAGUCCAUAGCUGCCUGACUCACACAUUCUAGGCCUUUCUUGAGGCAAGUGUUCAUCAUGAUACACACAGGGUGAGGAGGAGUUUCUUCAUGGCAAACAGGAAGCAAAGAGCAAUACAGGAAAAGGUCAGGGGUGAGAACACACAUUGCCACUUCCUCCAGCUAGGACCUUUGAGCAUCACAUUGUGAAGCCAUCCAGGGACUUGGGGGUUAGGUCAGAGGUAUCAAUACAUCUCCGGAAACAUCGUCACAGACUCUUGCGGUCGCACUAGUGUGGAAUUCUCGGGUGUCAAGG
B2: ENSMUSG00000004113.468|Cacna1b (ssRNA)
RNA: GGGAGUUCUACAGUCCGACGAUCGCUUCGAUAUCCGCAUGCUAGCAAAAAUUUAUAUUUAACAGUGUUGAGAGAGAGAGAGAGAGAGCGAGAGAGAGAGAGAUCCAGUCAUGCAACACAAAUGGGAUCUACUUUUAAACAACAGUCCUUUGACUAGUUUGCUGCCUGAAUAAUAUUUACAAACUAAACUUUGGAUUCUGCUCUUGUUUCUACAAUGAUUUUUUGUAUAAAGCAAAGUCCUUGGAUUAAAUAAAAACAACCCAAAAAAAAAAUCAAAAUCAAAACCCAGGAUGCAACUGGGUGACUCUUGCGGUCGCACUAGUGUGGAAUUCUCGGGUGUCAAGG
B3: ENSMUSG00000058297.109|Spock2|57:62 (ssRNA)
RNA: GGGAGUUCUACAGUCCGACGAUCGCUUCGAUAUCCGCAUGCUAUGUACACACAGCAAGGCUUACUAUCCGUCUCCUGACAUCCGAAGAGCUCGUCGCAGCACACACUAAUGGCCCUUGGGCUGCACGUGGUUAAGCAUAGCUGUCUCUGUGGCCCAACACAAAGAGGUAAACUUACUUAAAACACAGGGGUUUUGUUGCUGUUUGUUUUUUGUUAGUUUGUUUGUUGAUAAUUGGAUUGAGGAGUUAAUCCUCUGUCACAAUGUCAAAAGCAUGGACAUCCCUGAUAGAUUAUCUCUCAACCUCUCUUGCGGUCGCACUAGUGUGGAAUUCUCGGGUGUCAAGG
B4: ENSMUSG00000028439.270|Fam219a|220:224 (ssRNA)
RNA: GGGAGUUCUACAGUCCGACGAUCGCUUCGAUAUCCGCAUGCUAAGCUGAGGCUGUAGCUCAGUGAGAUGGUGGCUCUCCCAUGGCUGAAGACAAGUGCAAGCAGAGAGAGCCUCAGGCUGCUGGGCCUCGGACCCACGAGCCUCCUCUCACUGAGCCAGUGCGGCCAGAGUGUCUCUCCUUCAGGCGCCCCACAUGCCAGCAUUUCCACCCUCUGGAUUCUCCUCACAUGUCACUCUCCAGGUGCCGGGGCCUAGAGUGGGCCACACAGAAGGAGGAGUGGGGCUGUUGGCUUAGGAAGGGAACUCUUGCGGUCGCACUAGUGUGGAAUUCUCGGGUGUCAAGG
B5: ENSMUSG00000061578.426|Ksr2 (ssRNA)
RNA: GGGAGUUCUACAGUCCGACGAUCGCUUCGAUAUCCGCAUGCUAGACCACUGACCCGUCCAGACCCUCGCUUCUUACAAUGCCUCUUCUUCUGCCAGACCAGCCACCUGCCCCACUAACACCAAAUGGCUUCUGUCCCUGCUUCACGUUGCAAAUCCUUCAAGACAGAAGUUUCAGAGGGGAUAGUUCCUUCUAACCUUGUACUGGGACAUCAUCUAUGUCCCCAUCCCCAGAGCUGAAUUAGAGACACCAAGUAGCCUCUUGGGUUGUUUUGUGGGGUGUUCCCCUUGCUGGUCAAAGGAGUGCUCUUGCGGUCGCACUAGUGUGGAAUUCUCGGGUGUCAAGG
B6: ENSMUSG00000058297.310|Spock2 (ssRNA)
RNA: GGGAGUUCUACAGUCCGACGAUCGCUUCGAUAUCCGCAUGCUAGCAGCUAGCUACUGGGGACCUUGUGCUGAGGCUUCCAGGACAAAGCCCCAGUCUGGCUCUCCCCCAGCCUCUCAGGGGCACUGGCUGGUCACAUCCACUGAGUAUUGAUCGGUUGGACUUUAGGGAAGAGCCUCCUCCUUCCCAUUCCUUUCUGCCACCCUGGAAUGGCCACCUUAAUCGUCAUCUCCUCGGGGGGAAUACGGAAAUGUCACCAAGCUCCAUAAAGUGCUUCUCAUUCCACGACACAGUUCUGACUCUCCCUCUUGCGGUCGCACUAGUGUGGAAUUCUCGGGUGUCAAGG
B7: ENSMUSG00000090935.19|Synj2bp (ssRNA)
RNA: GGGAGUUCUACAGUCCGACGAUCGCUUCGAUAUCCGCAUGCUAAUUAUUUAGUCACGGAGGAAGAGAUCAACCUGACGAGAGGACCUUCGGGUAAAUGGCCAAGAUCUGAAGAACCUGCUGCACCAAGAUGCUGUAGACCUCUUCCGUAAUGCGGGAUGUGCUGUGUCCCUGAGAGUACAGCACAGGUUACCAGUGCAGAAUGGACCUAUAGUACAUCGAGGUGAAGGAGAGCCAAGUGGAGUUCCUGUAGCUAUGGUGCUGCUACCAGUGUUUGCCCUCACCAUGGUAGCAGUUUGGGCCUUCUCUUGCGGUCGCACUAGUGUGGAAUUCUCGGGUGUCAAGG
B8: ENSMUSG00000061578.1360|Ksr2|254:258 (ssRNA)
RNA: GGGAGUUCUACAGUCCGACGAUCGCUUCGAUAUCCGCAUGCUAAGGCAAGCAACCUUGCCAAGGCAGGCCAGACAGGACAGCCCAGCUUCCCACUCCAGACAUGUUGUUCUUACAUCUCUGACCCAGUGAUCUUUCUAGGGGUCUGUCACAUGUCCCAACAGGUGGACAGCUCUCCAAGUCACCAACCUGAGGAAAAUAUCCCUCCUUGUAAAAAGGCUUUCUCUUUGUAAAUGAUUCUGUUGCCUUUUUCUAAACACAAAGUAUAUAUACCUAUAAAUGCUAUAUAUAUUAUAUAACACAAUCUCUUGCGGUCGCACUAGUGUGGAAUUCUCGGGUGUCAAGG
B9: ENSMUSG00000029636.126|Wasf3 (ssRNA)
RNA: GGGAGUUCUACAGUCCGACGAUCGCUUCGAUAUCCGCAUGCUAUCACUUUCAUGGCUAGCCCUGAUAGCGUUGGGCACCAGUUAGCCAGGCCAUGUUCAAGCUGCCUAGAGUCUGCAGAGCUUGCAUGGCAGAGCGGCCGCAUCUGGUUCCCUCCUACUCCACCCAGUGGAAAAGAGACCUCCACGUUUUAUUUUCUGGGAUCCCUGCUCCUCUGUUCACCAGGGAGUGAGCACAGGUCAGCACCUCACCCCCCUUGCUCUGAAUCAUGGAAGCUUGGCUUUAGCUGAGAGAUGCCACCAGCUCUCUUGCGGUCGCACUAGUGUGGAAUUCUCGGGUGUCAAGG

Whole data set: some 9,900 sequences, median “r (bound/input frequency ratio)” near 0.7, cut for the highest 2% near 6.5. This is one part of a sample in which the highest values are shown more often than they occur.

In this assay the target is TDP-43 (Homo sapiens, UniProt Q13148 1-414). Kind of assay: RNA Bind-n-Seq with designed 260-mer pool; 25 mM Tris-HCl, 150 mM KCl, 3 mM MgCl2, BSA (printed 500 mg/mL), 20 units/mL SUPERase IN; pH not stated; 500 nM RNA pool, 1 h, 4 C; TDP-43 5, 50, 500 nM; high values mean tight binding. As to conditions: protein: recombinant; tags: SBP (GST cleaved off with PreScission; pGEX-GST-SBP). The procedure, abridged: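 In 25 mM Tris-HCl, 150 mM KCl, 3 mM MgCl2, BSA and SUPERase IN, 500 nM of an in vitro-transcribed 260-nt 3′ UTR oligo pool was incubated for 1 h at 4 °C with SBP-tagged TDP-43 (5, 50 or 500 nM) captured on streptavidin beads. RNA remaining after washes was biotin-eluted, reverse transcribed, PCR-amplified and sequenced. Binding, R, is the bound-sample abundance of each oligo, normalized to mapped reads, divided by its abundance in input. Each duplicate used a separate, independent protein batch.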
Chain of TDP-43 (Q13148 whole entry): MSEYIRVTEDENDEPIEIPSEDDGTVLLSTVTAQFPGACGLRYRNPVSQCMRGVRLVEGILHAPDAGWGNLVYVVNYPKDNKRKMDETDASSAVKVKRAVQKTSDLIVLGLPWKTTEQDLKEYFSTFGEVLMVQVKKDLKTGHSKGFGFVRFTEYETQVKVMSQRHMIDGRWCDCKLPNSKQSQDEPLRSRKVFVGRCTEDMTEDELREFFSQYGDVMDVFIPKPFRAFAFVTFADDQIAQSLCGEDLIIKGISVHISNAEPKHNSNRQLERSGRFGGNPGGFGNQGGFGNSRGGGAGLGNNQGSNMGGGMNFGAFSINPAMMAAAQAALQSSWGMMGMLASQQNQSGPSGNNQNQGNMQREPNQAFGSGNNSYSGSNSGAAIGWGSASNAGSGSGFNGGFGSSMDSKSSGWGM
As to B1, the binding signal was 0.305 R (bound/input frequency ratio). The figure for B2 is 0.308 R (bound/input frequency ratio); for B3 it is 1.85 R (bound/input frequency ratio); for B4 it is 1.33 R (bound/input frequency ratio). Turning to B5, the binding signal was 1.01 R (bound/input frequency ratio). The result for B6 reads 0.874 R (bound/input frequency ratio); that for B7, 0.919 R (bound/input frequency ratio); that for B8, 0.201 R (bound/input frequency ratio). The result for B9 reads 1.2 R (bound/input frequency ratio).
